For test [1], the target named is T1, Methionyl-tRNA synthetase, putative (Leishmania donovani (strain BPK282A1)) (UniProt E9BF75).
T1 sequence (whole entry): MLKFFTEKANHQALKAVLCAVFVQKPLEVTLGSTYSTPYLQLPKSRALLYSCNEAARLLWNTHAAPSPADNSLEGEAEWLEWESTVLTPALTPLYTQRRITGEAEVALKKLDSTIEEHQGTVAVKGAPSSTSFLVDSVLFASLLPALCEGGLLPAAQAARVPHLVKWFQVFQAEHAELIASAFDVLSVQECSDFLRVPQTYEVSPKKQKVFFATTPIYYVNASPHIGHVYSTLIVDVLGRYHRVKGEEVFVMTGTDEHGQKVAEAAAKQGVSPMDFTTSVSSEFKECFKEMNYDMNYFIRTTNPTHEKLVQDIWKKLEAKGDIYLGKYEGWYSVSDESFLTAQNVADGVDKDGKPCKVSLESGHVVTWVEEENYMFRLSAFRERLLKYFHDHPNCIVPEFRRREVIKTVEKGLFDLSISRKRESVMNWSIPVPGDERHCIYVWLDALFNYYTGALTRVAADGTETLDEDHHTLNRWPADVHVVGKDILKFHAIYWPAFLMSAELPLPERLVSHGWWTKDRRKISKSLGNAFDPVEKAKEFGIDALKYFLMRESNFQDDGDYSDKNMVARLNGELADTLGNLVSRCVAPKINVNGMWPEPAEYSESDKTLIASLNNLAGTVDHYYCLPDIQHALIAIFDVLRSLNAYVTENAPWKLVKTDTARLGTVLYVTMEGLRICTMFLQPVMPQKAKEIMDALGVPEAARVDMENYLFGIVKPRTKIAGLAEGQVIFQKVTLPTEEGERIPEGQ
The experiment in a line: Leishmania donovani Methionine tRNA synthetase (LdMetRS):v7. Dose response assay. In kind it is functional. Details: conc 80 nM, time 150 minutes.

In test [2] the target is Protein translocase subunit SecA (Escherichia coli (strain K12)) (UniProt P10408). Description: Assay to Identify E. coli SecA ATPase Inhibitors. The format is functional. Details: scale not given: direction of the effect not stated beside the values. As to conditions: 30 µM.
For test [3], the target named is T2, Ubiquitin-activating enzyme e1, putative (Leishmania donovani (strain BPK282A1)) (UniProt E9BSI1).
T2 sequence (whole entry): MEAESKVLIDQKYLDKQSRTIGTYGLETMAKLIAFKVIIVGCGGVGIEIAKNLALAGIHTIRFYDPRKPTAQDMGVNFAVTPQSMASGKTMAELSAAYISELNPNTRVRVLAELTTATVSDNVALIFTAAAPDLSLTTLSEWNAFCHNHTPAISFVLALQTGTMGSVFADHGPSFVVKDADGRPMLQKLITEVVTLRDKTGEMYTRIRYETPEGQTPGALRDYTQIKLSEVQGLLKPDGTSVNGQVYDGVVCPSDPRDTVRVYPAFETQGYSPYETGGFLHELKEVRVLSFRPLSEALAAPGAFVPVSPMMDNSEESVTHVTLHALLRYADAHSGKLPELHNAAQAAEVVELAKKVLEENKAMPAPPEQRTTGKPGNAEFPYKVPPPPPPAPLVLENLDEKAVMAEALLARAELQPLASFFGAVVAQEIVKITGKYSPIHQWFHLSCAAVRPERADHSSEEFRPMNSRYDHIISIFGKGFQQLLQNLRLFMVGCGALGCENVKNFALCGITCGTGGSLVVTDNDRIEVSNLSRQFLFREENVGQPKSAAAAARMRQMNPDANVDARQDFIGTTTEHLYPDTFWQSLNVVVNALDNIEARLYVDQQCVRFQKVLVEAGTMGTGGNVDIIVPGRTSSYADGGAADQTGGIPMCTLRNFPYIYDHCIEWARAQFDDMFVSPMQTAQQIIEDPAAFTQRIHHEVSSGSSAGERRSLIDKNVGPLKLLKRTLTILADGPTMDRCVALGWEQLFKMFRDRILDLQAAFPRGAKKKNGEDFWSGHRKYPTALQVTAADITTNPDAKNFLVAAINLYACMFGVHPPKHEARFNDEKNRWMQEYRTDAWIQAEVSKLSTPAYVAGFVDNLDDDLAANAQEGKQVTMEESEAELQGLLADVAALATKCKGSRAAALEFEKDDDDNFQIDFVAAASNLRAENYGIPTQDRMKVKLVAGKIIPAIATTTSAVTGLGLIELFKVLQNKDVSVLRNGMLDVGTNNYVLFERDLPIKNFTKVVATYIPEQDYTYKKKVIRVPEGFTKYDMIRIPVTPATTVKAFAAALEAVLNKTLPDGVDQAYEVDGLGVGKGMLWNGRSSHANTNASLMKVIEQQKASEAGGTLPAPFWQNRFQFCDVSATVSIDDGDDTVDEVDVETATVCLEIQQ
The experiment in a line: Leishmania donovani Ubiquitin Activating Enzyme (LdE1). The format is functional. Details: scale not given: direction of the effect not stated beside the values. As to conditions: 30 µM.

Test [4] concerns the target AMP-activated protein kinase, AMPK (Homo sapiens) (UniProt P54646+O43741+P54619+Q9UGJ0+Q9Y478+Q13131+Q9UGI9). Description: AMP-dependent Kinase enzyme assay. An in vitro enzyme assay that detects ADP turnover that is directly proportional to AMPK activity. This uses naive AMPK that is activated during the assay with MK-8722. In kind it is functional. Details: scale not given: direction of the effect not stated beside the values. The note with it: 30 µM.

The target of test [5] is Sialic acid-binding Ig-like lectin 9 (Homo sapiens) (UniProt Q9Y336). Description: Hs-Siglec9 ALPHAscreen SOP 20170721. More on the design: scale not given: direction of the effect not stated beside the values. The note with it: 10 µM.
A further test concerns Trypanosoma cruzi. The experiment in a line: Trypanosoma cruzi phosphomannomutase and mannose-1-phosphate guanylyltransferase assay. In kind it is functional. Details: scale not given: direction of the effect not stated beside the values. As to conditions: 10 µM.
Test [6] deals with T3, Arginase-2, mitochondrial (Homo sapiens) (UniProt P78540).
T3 sequence (whole entry): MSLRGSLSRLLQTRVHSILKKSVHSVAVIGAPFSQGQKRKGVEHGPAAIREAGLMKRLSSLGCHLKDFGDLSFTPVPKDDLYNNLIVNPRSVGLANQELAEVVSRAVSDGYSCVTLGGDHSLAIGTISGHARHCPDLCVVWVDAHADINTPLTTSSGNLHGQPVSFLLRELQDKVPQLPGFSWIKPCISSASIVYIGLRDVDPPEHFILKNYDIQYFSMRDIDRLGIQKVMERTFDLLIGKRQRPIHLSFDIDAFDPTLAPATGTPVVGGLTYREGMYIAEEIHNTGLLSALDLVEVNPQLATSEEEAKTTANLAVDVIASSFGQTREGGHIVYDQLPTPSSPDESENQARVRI
Description: in vitro enzyme assay to detect the production of urea directly proportional to the activity of Arginase II. The format is functional. More on the design: scale not given: in the data most compounds retested in dose-response had high values. As to conditions: 33.3 µM.

In test [7] the target is T4, Proteasome subunit beta (Trypanosoma cruzi) (UniProt O96673).
T4 sequence (whole entry): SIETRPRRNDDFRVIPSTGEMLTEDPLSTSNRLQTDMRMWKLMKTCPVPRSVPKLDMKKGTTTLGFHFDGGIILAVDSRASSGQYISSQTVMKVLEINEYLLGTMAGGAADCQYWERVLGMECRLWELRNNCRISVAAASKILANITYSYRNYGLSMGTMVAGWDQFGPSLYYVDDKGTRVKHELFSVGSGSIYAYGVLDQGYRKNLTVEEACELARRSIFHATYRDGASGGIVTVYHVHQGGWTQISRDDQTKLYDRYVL
The experiment in a line: Trypanosoma cruzi proteasome chymotrypsin-like activity (TcProtChymo) assay. The note with it: 9.37 µM. More on the design: scale not given: in the data most compounds retested in dose-response had high values. In kind it is functional.

The species named for a further test is Homo sapiens. The experiment in a line: To identify inhibition of the IFN signalling (Jak-Stat) pathway via expression of an eGFP reporter gene under the control of an IFN-stimulated response element (ISRE) containing MxA promoter. In kind it is functional. More on the design: scale not given: direction of the effect not stated beside the values. The note with it: 30 µM. A general note: Reporter assays use an easily measured gene product as a stand-in for the process of interest.

In test [8] the target is T5, Tyrosyl-tRNA synthetase, putative (Trypanosoma cruzi (strain CL Brener)) (UniProt Q4DSP6).
T5 sequence (whole entry): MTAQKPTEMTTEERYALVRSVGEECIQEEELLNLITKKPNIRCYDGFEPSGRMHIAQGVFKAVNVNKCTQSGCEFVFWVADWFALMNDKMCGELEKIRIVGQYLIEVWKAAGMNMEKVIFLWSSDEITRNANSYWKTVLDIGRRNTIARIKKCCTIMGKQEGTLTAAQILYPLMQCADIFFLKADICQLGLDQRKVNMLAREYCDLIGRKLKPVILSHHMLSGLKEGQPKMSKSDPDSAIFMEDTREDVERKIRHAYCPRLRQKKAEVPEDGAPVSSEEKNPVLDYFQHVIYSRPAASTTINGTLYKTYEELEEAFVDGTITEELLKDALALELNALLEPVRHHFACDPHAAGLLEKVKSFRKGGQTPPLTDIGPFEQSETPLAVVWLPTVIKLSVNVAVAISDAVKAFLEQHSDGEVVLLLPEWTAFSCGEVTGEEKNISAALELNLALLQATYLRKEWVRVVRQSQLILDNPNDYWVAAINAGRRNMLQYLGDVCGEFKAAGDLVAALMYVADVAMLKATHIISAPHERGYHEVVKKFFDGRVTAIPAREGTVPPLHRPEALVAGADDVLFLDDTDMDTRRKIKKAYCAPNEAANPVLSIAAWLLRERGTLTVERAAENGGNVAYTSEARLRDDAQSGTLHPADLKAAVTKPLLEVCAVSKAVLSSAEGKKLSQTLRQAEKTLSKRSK
Description: Trypanosoma cruzi tyrosyl tRNA synthetase (TcYRS) _High Tyrosine SOP. The format is functional. Details: scale not given: in the data most compounds retested in dose-response had high values. The note with it: 30 µM.

Test [9] concerns the target T5, Tyrosyl-tRNA synthetase, putative (Trypanosoma cruzi (strain CL Brener)). Description: Trypanosoma cruzi tyrosyl tRNA synthetase (TcYRS) SOP. The format is functional. Details: scale not given: direction of the effect not stated beside the values. The note with it: 30 µM.
Test [10] addresses Chromo domain-containing protein 1 (Saccharomyces cerevisiae (strain ATCC 204508 / S288c) (Baker's yeast)) (UniProt P32657). Description: ScCHD-1 Enzyme Inhibition Assay. The format is functional. More on the design: scale not given: in the data most compounds retested in dose-response had high values. The note with it: 30 µM.

From ChEMBL document CHEMBL3988442, “University of Dundee, Small-Polar-MMV Screening Library” (2021) come the findings set out here.

Structures are written as SMILES. For some assays here: Potency and affinity values are given separately.

Sequence of Protein translocase subunit SecA (Escherichia coli (strain K12)) (P10408 whole entry): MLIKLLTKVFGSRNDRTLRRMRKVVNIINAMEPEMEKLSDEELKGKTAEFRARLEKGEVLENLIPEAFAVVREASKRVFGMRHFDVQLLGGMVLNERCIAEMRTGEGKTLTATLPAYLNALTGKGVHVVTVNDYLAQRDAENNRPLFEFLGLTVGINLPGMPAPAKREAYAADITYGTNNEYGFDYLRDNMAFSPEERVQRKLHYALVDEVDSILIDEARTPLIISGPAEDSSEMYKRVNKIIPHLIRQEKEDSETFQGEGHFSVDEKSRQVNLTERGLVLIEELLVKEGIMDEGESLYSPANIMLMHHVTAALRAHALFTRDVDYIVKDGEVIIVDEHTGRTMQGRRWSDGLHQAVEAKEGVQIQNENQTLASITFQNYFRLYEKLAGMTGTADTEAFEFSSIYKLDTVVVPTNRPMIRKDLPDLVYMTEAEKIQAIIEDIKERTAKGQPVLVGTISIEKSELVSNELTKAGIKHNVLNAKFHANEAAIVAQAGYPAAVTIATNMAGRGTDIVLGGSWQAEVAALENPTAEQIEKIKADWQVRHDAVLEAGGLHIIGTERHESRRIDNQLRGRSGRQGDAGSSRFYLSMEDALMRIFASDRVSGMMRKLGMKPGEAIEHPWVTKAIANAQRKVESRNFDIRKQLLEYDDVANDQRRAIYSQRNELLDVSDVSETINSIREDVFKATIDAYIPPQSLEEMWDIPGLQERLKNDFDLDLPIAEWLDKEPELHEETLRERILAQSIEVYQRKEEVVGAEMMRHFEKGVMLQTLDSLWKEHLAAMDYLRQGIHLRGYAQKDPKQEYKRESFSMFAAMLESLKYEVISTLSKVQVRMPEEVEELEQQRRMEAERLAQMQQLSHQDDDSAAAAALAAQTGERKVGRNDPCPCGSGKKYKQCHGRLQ
Sequence of Sialic acid-binding Ig-like lectin 9 (Homo sapiens) (Q9Y336 whole entry): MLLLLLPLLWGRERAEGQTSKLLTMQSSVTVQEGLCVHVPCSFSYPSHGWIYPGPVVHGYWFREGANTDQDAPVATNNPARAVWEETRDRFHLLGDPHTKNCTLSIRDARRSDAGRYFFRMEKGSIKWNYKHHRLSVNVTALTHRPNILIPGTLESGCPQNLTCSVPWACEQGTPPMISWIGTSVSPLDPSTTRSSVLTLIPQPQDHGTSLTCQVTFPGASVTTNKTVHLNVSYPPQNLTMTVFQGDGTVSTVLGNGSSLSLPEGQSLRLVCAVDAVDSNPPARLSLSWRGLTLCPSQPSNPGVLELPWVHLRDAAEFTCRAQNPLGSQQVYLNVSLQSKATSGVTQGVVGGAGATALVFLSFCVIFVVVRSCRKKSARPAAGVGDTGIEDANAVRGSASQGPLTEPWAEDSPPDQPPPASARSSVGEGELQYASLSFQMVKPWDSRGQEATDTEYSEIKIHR
Sequence of Chromo domain-containing protein 1 (Saccharomyces cerevisiae (strain ATCC 204508 / S288c) (Baker's yeast)) (P32657 whole entry, the tested form may be a part): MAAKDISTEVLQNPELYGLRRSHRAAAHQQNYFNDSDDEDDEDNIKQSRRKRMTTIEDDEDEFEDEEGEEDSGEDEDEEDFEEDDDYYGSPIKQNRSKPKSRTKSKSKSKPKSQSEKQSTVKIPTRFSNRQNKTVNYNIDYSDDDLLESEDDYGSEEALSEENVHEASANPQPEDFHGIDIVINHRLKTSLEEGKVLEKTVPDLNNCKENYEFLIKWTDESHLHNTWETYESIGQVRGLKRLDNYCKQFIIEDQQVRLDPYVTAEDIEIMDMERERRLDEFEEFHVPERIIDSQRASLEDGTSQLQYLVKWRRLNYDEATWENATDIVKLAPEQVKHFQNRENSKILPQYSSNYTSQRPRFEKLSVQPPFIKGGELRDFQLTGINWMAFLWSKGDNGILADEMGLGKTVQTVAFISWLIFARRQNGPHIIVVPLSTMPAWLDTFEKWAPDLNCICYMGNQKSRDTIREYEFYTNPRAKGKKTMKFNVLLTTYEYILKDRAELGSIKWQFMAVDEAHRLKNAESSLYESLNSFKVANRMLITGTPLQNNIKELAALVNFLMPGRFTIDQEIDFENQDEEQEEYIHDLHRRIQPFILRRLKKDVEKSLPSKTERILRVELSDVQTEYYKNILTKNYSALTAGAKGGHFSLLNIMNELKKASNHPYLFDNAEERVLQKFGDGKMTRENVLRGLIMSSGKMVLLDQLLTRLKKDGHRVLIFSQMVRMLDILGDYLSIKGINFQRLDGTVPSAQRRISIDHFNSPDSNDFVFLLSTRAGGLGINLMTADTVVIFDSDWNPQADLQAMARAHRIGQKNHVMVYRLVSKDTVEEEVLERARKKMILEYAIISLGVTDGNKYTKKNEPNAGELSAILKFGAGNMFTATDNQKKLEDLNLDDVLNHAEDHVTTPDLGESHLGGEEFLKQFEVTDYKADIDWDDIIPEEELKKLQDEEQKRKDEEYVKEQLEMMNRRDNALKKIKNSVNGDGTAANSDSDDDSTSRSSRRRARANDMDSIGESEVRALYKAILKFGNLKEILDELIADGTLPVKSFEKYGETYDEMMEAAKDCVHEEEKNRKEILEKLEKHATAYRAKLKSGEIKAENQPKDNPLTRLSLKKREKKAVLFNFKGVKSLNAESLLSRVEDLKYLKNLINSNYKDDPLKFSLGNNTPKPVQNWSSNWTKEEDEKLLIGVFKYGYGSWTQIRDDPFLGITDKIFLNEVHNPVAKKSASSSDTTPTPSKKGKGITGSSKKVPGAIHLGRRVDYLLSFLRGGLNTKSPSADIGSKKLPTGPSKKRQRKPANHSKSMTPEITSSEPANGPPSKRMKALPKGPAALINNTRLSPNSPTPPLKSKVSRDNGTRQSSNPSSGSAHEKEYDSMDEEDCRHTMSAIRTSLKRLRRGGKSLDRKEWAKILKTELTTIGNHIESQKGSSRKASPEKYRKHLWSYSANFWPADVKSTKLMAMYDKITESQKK

In the case of `CN(CC1CC1)c1ccc2ccc(C(=O)NCCc3ccccc3)cn12`, the PXC50 in test [1] (BOTTOM 0.351029795, HILLSLOPE 1.115089004, MAX_EFFECT 62.13151927, TOP 107.5835515) is 4.12; in [1] (BOTTOM 1.92078188, HILLSLOPE 1.430695014, MAX_EFFECT 75.69444444, TOP 86.56449287), 4.61; in test [1] (BOTTOM 2.657056439, HILLSLOPE 1.351512964, MAX_EFFECT 68.11091854, TOP 100.0) it was 4.19; in test [1] (BOTTOM -1.049582542, HILLSLOPE 1.242411624, MAX_EFFECT 75.16778523, TOP 98.82108854), 4.43; in [1] (MAX_EFFECT 50.8411215), under 4.

With `COc1ccccc1C(=O)NC(c1ccccn1)[C@H]1CC[C@H](CN)CC1` (stereo partly drawn), the PXC50 was 4.08 in test [1] (BOTTOM -1.193557467, HILLSLOPE 1.40396169, MAX_EFFECT 57.36568458, TOP 100.0); 4.3 in test [1] (BOTTOM -5.444679276, HILLSLOPE 1.669546179, MAX_EFFECT 75.83892617, TOP 100.0); 4.41 in test [1] (BOTTOM -12.31313032, HILLSLOPE 1.366255023, MAX_EFFECT 79.86111111, TOP 100.0); under 4 in test [1] (MAX_EFFECT 0.790513834); under 4 in test [1] (MAX_EFFECT 6.349206349).

Take `FC1(F)CCN(Cc2ccccn2)CC12CCN(c1cccnc1)C2` (stereo not drawn): the PXC50 in [1] (MAX_EFFECT 3.800475059) and in test [1] (MAX_EFFECT 6.161971831) was under 4 throughout. Further, the Percent Effect in test [2] was -7.19%; in [3] it was 2.7%; in test [4], 114%; in [5] it was -3.38%; with Trypanosoma cruzi, -1.86%; in [6], 2.87%. The Percent Effect is 0.369% in test [7]; 49.7% in the test filed under Homo sapiens; -3.24% in test [8]; -2.56% in test [9]; -1.38% in test [10].
